The subject of experiment [1] is Zika virus NS2B-NS3 protease. The experiment can be described thus: Primary screen GU AMC qHTS for Zika virus inhibitors (AID 1347154). Also: nearly all actives have a fitted effect of over 70% in size. Summed up:
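Fluorogenic AMC-substrate cleavage by noncovalent NS2B-NS3 protease complex (25 nM, pH 8.0 Tris buffer with Tween 20) followed for 15 minutes at room temperature (~20% conversion). Percent inhibition from ex340/em450 signal change, fitted by 4-parameter Hill equation.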

The target in experiment [2] is Glucocorticoid receptor (Homo sapiens) (UniProt P04150). Description: GR-GFP Redistribution (AID 450;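 active = compounds whose dose series gives a full or clear partial fitted curve of increased nuclear translocation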; also: potency is read from the fitted curve at half-maximal effect). Conditions: U2OS GR-GFP nuclear translocation, laser cytometry, 2 h.
Glucocorticoid receptor (Homo sapiens), sequence (P04150 whole entry, looked up): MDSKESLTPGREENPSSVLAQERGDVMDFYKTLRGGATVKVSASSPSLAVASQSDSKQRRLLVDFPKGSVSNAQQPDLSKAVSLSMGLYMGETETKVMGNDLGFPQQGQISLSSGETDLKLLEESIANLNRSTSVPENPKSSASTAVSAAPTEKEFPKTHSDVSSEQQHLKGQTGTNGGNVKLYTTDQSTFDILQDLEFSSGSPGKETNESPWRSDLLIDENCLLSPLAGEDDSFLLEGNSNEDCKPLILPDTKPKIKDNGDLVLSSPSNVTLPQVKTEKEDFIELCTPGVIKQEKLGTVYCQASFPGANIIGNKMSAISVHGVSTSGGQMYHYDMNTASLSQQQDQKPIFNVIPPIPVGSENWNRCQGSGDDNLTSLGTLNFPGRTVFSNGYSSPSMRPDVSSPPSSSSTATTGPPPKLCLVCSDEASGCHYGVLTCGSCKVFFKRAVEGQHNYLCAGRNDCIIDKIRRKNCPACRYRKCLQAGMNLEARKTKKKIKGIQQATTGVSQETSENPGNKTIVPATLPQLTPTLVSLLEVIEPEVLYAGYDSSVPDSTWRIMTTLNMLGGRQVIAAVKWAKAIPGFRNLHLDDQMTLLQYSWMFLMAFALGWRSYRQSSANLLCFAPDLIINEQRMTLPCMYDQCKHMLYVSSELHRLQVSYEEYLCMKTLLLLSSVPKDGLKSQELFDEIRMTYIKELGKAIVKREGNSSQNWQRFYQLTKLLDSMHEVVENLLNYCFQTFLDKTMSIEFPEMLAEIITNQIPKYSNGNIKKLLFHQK
Experiment [3] shares this target. The experiment can be described thus: GR-EFC Redistribution (AID 451; calls by dose curve; also: potency is read from the fitted curve at half-maximal effect). Conditions: CHO-K1 GR-EFC translocation, beta-gal luminescence, 2 h. Summed up:
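Translocation of GR-ED fusion to nuclear EA restores b-gal, read by luminescence after 1 h room-temperature detection. Engineered CHO-K1 biosensor cells, 1,000/well, exposed 2 h at 37 C to titrations up to 46 uM final.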

For experiment [4], the target named is Mitogen-activated protein kinase 10 (Mus musculus) (UniProt Q61831). The experiment can be described thus: JNK3 AlphaScreen Assay (AID 530; active = well fitted curve in either direction with a large enough effect, not every such curve was filed as active;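 also: kinase came from lysate of stimulated human HepG2 cells; signal reports phosphorylation of biotinylated GST-cJun 1-79 at Ser73 with 10 µM ATP; series mostly up to about 57 µM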). Summed up: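 Room-temperature AlphaScreen kinase assay; pre-activated HepG2 lysate as JNK3 source, biotin-GST-cJun(1-79) substrate, 10 uM ATP, compound 15 min preincubation.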
Experiment [5] deals with Ubiquitin carboxyl-terminal hydrolase 1 (Homo sapiens) (UniProt O94782). Description: Inhibitors of USP1/UAF1: Pilot qHTS (AID 504865).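 Also: rhodamine fluorescence freed from ubiquitin-rhodamine substrate followed over time; top concentration of the series differs between compounds; nearly all actives have a fitted effect of over 35% in size.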 Summed up: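 1nM USP1/UAF1 + cpd, 15 min RT; start w/ Ub-Rho 150nM final; kinetic FL 480/540 nm, 6 reads q60 s. Buffer 50mM HEPES pH 7.8, 0.5mM EDTA, 1mM TCEP, 0.01% Tween-20, 0.1 mg/ml BSA.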
Ubiquitin carboxyl-terminal hydrolase 1 (Homo sapiens), sequence (O94782 whole entry, looked up): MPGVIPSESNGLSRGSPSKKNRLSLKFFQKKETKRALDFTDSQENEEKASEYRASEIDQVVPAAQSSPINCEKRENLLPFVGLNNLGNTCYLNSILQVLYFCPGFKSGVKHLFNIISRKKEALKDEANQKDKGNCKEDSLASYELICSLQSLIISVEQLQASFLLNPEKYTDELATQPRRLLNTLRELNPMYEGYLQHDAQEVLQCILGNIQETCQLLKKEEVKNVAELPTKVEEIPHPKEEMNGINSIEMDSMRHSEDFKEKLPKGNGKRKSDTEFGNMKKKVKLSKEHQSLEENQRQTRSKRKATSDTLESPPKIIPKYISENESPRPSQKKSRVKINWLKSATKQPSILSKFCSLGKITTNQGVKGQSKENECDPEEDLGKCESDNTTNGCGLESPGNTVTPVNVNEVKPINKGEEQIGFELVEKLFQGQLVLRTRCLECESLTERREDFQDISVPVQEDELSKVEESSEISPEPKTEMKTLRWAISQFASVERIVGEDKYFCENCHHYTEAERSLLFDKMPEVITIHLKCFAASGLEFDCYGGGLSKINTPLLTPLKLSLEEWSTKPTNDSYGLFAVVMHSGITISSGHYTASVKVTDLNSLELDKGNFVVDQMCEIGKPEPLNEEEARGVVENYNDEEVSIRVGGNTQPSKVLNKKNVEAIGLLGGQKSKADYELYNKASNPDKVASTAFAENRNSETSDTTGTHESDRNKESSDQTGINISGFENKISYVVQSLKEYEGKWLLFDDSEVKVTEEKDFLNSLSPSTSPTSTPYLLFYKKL
Experiment [6] has as its system Zika virus NS2B-NS3 protease (linked construct). The experiment can be described thus: Primary screen NINDS Rhodamine qHTS for Zika virus inhibitors (AID 1347160). Also: nearly all actives have a fitted effect of over 55% in size. Also: potency is read from the fitted curve at half-maximal effect. Summed up: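 In 10 mM Tris-HCl pH 8.0 containing 0.01% Tween 20, linked NS2B-NS3 protease (25 nM final) is exposed to test compounds for 15 min. Cleavage of 1.5 microM Rhodamine110 substrate is tracked by fluorescence over 15 min.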

The nature of experiment [7]: OV-KATE Cancer Cell Toxicity qHTS against the NCATS CANVASS Library (AID 1347345). Also: potency is read from the fitted curve at half-maximal effect. Summed up: (§1)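 Viability was assessed by adding CellTiter-Glo reagent to treated cultures and reading luminescence after 15min at room temperature. Treatment lasted 72 h at 37 degrees C/5% CO2, using an 11-point series on 1000 cells/well.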
Experiment [8] is described as follows: HPAF-II Cancer Cell Toxicity qHTS against the NCATS CANVASS Library (AID 1347346). Also: nearly all actives have a fitted effect of over 55% in size. Also: potency is read from the fitted curve at half-maximal effect. An outline of the steps: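 HPAF-II cells were seeded at 1000 cells/well, allowed to settle for 4 h at 37 degrees C, then exposed to compounds in an 11-point series for 72 h. Viability was read by CellTiter-Glo luminescence.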
Experiment [9] can be described thus: OV-SAHO Cancer Cell Toxicity qHTS against the NCATS CANVASS Library (AID 1347348). Also: nearly all actives have a fitted effect of over 55% in size. Also: potency is read from the fitted curve at half-maximal effect. An outline of the steps:
as §1

Experiment [10] is described as follows: Panc-1005 Cancer Cell Toxicity qHTS against the NCATS CANVASS Library (AID 1347349). Also: nearly all actives have a fitted effect of over 60% in size. Also: potency is read from the fitted curve at half-maximal effect. Summed up:
as §1

Experiment [11] can be described thus: COV-362 Cancer Cell Toxicity qHTS against the NCATS CANVASS Library (AID 1347352). Also: potency is read from the fitted curve at half-maximal effect. An outline of the steps:
(§2)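 Cells were seeded at 1000 per well and allowed to settle 4 hours at 37 degrees C before pin transfer of compounds as an 11-point series. Viability was read by CellTiter-Glo luminescence after 72 hours' exposure.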

A short description of experiment [12]: UWB1.289-WTBRCA1 Cancer Cell Toxicity qHTS against the NCATS CANVASS Library (AID 1347354). Also: potency is read from the fitted curve at half-maximal effect. An outline of the steps: as §2
A short description of experiment [13]: HEK293 24hr Apoptosis Induction qHTS against the NCATS CANVASS Library (AID 1347359). Also: potency is read from the fitted curve at half-maximal effect. Summed up: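 Caspase-3/7 activation measured as luminescence from the DEVD-based Caspase-Glo reagent, 15 min at room temperature, following 24-hour compound treatment of HEK293 cells.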
The nature of experiment [14]: HEK293 12hr Apoptosis Induction qHTS against the NCATS CANVASS Library (AID 1347361). Also: potency is read from the fitted curve at half-maximal effect. Summed up:
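500 HEK293 cells/well; cpds pin-transferred, 11-pt conc series; 12 h, 37 degrees C/5% CO2; Caspase-Glo 3/7 added, 15 min RT dark; luminescence.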

In experiment [15] the test system is NAD(P)H diaphorase (Clostridium kluyveri). The experiment can be described thus: Diaphorse counterscreen qHTS: Assay Interference Panel against the NCATS CANVASS Library (AID 1347362). An outline of the steps: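 Counterscreen for coupling-enzyme interference: resorufin fluorescence from resazurin/NADH turnover, read after 5 min at room temperature. Compounds were tested over an 11-point series after 15 min dark preincubation with diaphorase in PBS-Tween.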

Experiment [16] addresses Luciferin 4-monooxygenase (Photinus pyralis) (UniProt P08659). Description: Firefly luciferase counterscreen qHTS: Assay Interference Panel against the NCATS CANVASS Library (AID 1347363). Also: series mostly up to about 57 µM. Summed up: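 Luminescence inhibition readout: compounds (11-point qHTS) sat 15 min at room temperature with substrate mix (0.013 mM luciferin and ATP), then firefly luciferase was added and signal read 5 min later.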

Unmarked numbers belong to inactive results. Inconclusive results are not listed. The source made the active and inactive calls. Unless noted, calls follow the shape of the dose curve; as a rule, active = well fitted curve in the direction sought with a large enough effect; inconclusive = small, poorly fitted or top-dose-only effect, or another doubt; inactive = no such curve, though single readings can be large; an effect the other way counts as inactive or inconclusive. Some results are limits rather than exact numbers.

Luciferin 4-monooxygenase (Photinus pyralis), sequence (P08659 whole entry, looked up): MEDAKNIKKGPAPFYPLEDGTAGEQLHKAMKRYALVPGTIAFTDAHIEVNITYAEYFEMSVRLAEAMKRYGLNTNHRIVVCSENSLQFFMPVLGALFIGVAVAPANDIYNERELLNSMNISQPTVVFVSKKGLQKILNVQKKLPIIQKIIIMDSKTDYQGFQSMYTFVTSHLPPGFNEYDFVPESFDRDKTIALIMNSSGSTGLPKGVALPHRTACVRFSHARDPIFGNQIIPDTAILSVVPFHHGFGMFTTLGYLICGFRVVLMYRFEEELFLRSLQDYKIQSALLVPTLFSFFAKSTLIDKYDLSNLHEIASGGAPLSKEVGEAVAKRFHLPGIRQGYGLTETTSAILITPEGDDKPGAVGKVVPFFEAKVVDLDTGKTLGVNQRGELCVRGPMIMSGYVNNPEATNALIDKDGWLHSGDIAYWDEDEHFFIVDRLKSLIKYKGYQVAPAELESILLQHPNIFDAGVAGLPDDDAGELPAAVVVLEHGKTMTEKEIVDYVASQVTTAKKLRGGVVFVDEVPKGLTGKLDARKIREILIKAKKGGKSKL

`CN1[C@@H]2CC[C@H]1CC(OC(=O)N1Cc3ccccc3NC1=O)C2` (some centres undefined): in experiment [1], the Potency entry is “inactive”.

As for `CN1CC[C@@H]2CN3CCc4cccc(c43)[C@H]2C1`, the Potency in experiment [2] and in experiment [3] was above 46 µM throughout. Moreover, the molecule was classed as inactive in experiment [4]. For the same molecule, the Potency result in [5] and in [1] was “inactive” each time.

On to `CC[N@@+]1([O-])C[C@]2(C)CC[C@@H](O)[C@@]34C5C[C@H]6CC[C@@]5(C(C[C@H]23)C41)[C@H](O)[C@@]6(O)CO` (some centres undefined), for which, in experiment [6], the Potency is 49.3 µM (active). Besides, the Potency result in experiment [7], in [8], in experiment [9], in experiment [10], in [11] and in experiment [12] was “inactive” in each case. The Potency result in [13] and in experiment [14] was “inactive” each time. Also, the molecule was called inactive in experiment [15] and in experiment [16].

Turning to `O=C1Nc2cc(Cl)c(Cl)cc2N2CCNC[C@H]12`, the Potency in experiment [2] and in experiment [3] was above 46 µM throughout. In experiment [4], the molecule was called inactive. In addition, the Potency result in experiment [5] and in experiment [1] was “inactive” throughout.

With `CCN1C[C@]2(C)CC[C@H](O)[C@]34C1C(C[C@H]23)[C@@]12CC[C@H](CC14)[C@](O)(COC(=O)c1ccc(OC)c(OC)c1)[C@H]2O` (some centres undefined), the Potency entry in experiment [6], in [7], in experiment [8], in experiment [9], in experiment [10] and in experiment [11] was “inactive” in each case. For the same molecule, the Potency result in [12], in experiment [13] and in experiment [14] was “inactive” throughout. In addition, the outcome in experiment [15] and in experiment [16] was inactive.

As to `CC1=CC(=O)C2=C(C)C[C@H](O)[C@@H]3[C@H](OC(=O)[C@@H]3C)[C@@H]12`, in experiment [6], the Potency is 49.3 µM (active). The Potency result in [7], in [8], in experiment [9], in experiment [10], in [11] and in [12] was “inactive” throughout. Moreover, the Potency result in [13] and in [14] was “inactive” each time. Besides, the molecule was called inactive in experiment [15] and in [16].

Regarding `C[C@@H]1CC[C@@H](c2ccoc2)N2C[C@@]3(CC[C@@H]12)CS[C@@]1(CC[C@H]2[C@H](C)CC[C@@H](c4ccoc4)N2[C@@H]1O)C3`, the Potency in experiment [6] was 31.1 µM (active); in experiment [7], 7.47 µM (active); in [8], 2.98 µM (active); in [9], 5.94 µM (active); in experiment [10], 5.3 µM (active); in experiment [11], 7.47 µM (active). Moreover, the Potency in experiment [12] was 8.38 µM (active); in experiment [13] it was 10.5 µM (active); in [14] it was 8.33 µM (active). Further, the molecule was called inactive in experiment [15] and in experiment [16].

Turning to `CC=C1CN(C=O)[C@H]2C[C@@H]1[C@@H](C(=O)OC)[C@@]13CCOC21Nc1ccccc13` (some centres undefined), the Potency in experiment [6] was 44 µM (active). Besides, the Potency result in experiment [7], in experiment [8], in experiment [9], in experiment [10], in [11] and in [12] was “inactive” in each case. Further, the Potency result in experiment [13] and in [14] was “inactive” each time. For the same molecule, the molecule was called inactive in experiment [15] and in experiment [16].

With `CC[C@@H]1CN2CC[C@@]3(O)C(=Nc4cccc(OC)c43)[C@@H]2C[C@@H]1/C(=C\OC)C(=O)OC`, the Potency result in [6], in [7], in experiment [8], in experiment [9], in experiment [10] and in experiment [11] was “inactive” throughout. Also, the Potency entry in experiment [12], in [13] and in experiment [14] was “inactive” each time. In addition, the molecule was called inactive in experiment [15] and in experiment [16].

With `c1ccc2c3c([nH]c2c1)CNCC3`, the Potency in experiment [2] was above 20.6 µM. Also, the Potency result in experiment [6], in experiment [7], in [8], in experiment [9], in experiment [10] and in experiment [11] was “inactive” each time. For the same molecule, the Potency entry in experiment [12], in experiment [13] and in experiment [14] was “inactive” in each case. Besides, the call in experiment [15] and in experiment [16] was inactive.

The values above are taken from PubChem BioAssay (NCATS).
